Data reported in PubChem BioAssay (NCI).
About 83,000 compounds went through this panel and 20% of them were active in at least one assay; those are over-represented in the sample as a whole.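 Cells were grown in 96-well plates and exposed to the test compound at a single concentration for 48 hours; results are reported as percent growth, with values below 10 considered active.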 Values without a mark were called inactive. Activity calls are given as the source filed them.

Experiments:
Experiment in all cases: NCI-60 one-dose screen, 48 h (100 = growth as untreated, 0 = no growth, -100 = all killed)
SK-MEL-2 melanoma = conditions: 10 µM unless noted
EKVX NSCLC = conditions: 10 µM unless noted
SN12C renal = conditions: 10 µM unless noted
UO-31 renal = conditions: 10 µM unless noted
ACHN renal = conditions: 10 µM unless noted
CAKI-1 renal = conditions: 10 µM
A498 renal = conditions: 10 µM unless noted
CCRF-CEM leukemia = conditions: 10 µM unless noted
MOLT-4 leukemia = conditions: 10 µM unless noted
SR leukemia = conditions: 10 µM unless noted
RPMI-8226 leukemia = conditions: 10 µM unless noted
OVCAR-8 ovarian = conditions: 10 µM unless noted
OVCAR-5 ovarian = conditions: 10 µM unless noted
OVCAR-4 ovarian = conditions: 10 µM unless noted
SK-OV-3 ovarian = conditions: 10 µM unless noted
IGROV1 ovarian = conditions: 10 µM unless noted
OVCAR-3 ovarian = conditions: 10 µM unless noted
NCI/ADR-RES ovarian = conditions: 10 µM unless noted
HS 578T breast = conditions: 10 µM unless noted

SMILES | growth (SK-MEL-2 melanoma) | growth (EKVX NSCLC) | growth (SN12C renal) | growth (UO-31 renal) | growth (ACHN renal) | growth (CAKI-1 renal) | growth (A498 renal) | growth (CCRF-CEM leukemia) | growth (MOLT-4 leukemia) | growth (SR leukemia) | growth (RPMI-8226 leukemia) | growth (OVCAR-8 ovarian) | growth (OVCAR-5 ovarian) | growth (OVCAR-4 ovarian) | growth (SK-OV-3 ovarian) | growth (IGROV1 ovarian) | growth (OVCAR-3 ovarian) | growth (NCI/ADR-RES ovarian) | growth (HS 578T breast)
CCC(CC(C)C)Nc1ccc(NC(CC)CC(C)C)cc1 (stereo unspecified) | 86.4% | 81.4% | 96.3% | 93% | 95.3% | 99.1% | 94.1% | 10.4% | 34.5% | 48.9% | -5.42% (active) | 87.6% | 108% | 75.8% | 94.4% | 83.9% | -6.06% (active) | 96.6% | –
O=c1c2ccccc2[nH]n1Cc1ccc2c(c1)OCO2 | 104% | 105% | 101% | 92.7% | 103% | 104% | 90.3% | 96.2% | 97.4% | 115% | 90.5% | 104% | 95.7% | 105% | 112% | 111% | 104% | 113% | 103%
O=C1OC(N(Cc2ccc(Cl)cc2)c2ccccc2)c2ccccc21 (stereo unspecified) | 94.4% | 102% | 94.6% | 94.5% | 108% | 103% | 90.1% | 92.2% | 81.9% | 97.8% | 97.2% | 107% | 109% | 116% | 97.2% | 90.7% | 104% | 105% | 108%
O=S(=O)(CCN1CCOCC1)Nc1cc(-c2ccc3ncnc(Nc4ccc(F)c(Cl)c4)c3c2)cnc1Cl | 2.26% (active) | 7.72% (active) | 18% | -8.69% (active) | 9.87% (active) | 17% | -40% (active) | 14.5% | -8.59% (active) | 18.8% | 9.83% (active) | 16.1% | 12.1% | 11.5% | -25.4% (active) | -24.1% (active) | -8.19% (active) | 48.6% | -18.3% (active)
CCN1CCN(Cc2ccc(NC(=O)Nc3cccc(-n4ccc5c(NC(=O)c6ccccc6)nccc54)c3)cc2C(F)(F)F)CC1 | 90.6% | 89.8% | 95.7% | 72.3% | 96% | 81% | 90% | 78.7% | 112% | 64.3% | 99.1% | 91% | 101% | 95.8% | 78.3% | 74.8% | 57.3% | 92.1% | –
O=C(Nc1ccc(-n2ccc3c(NC(=O)c4ccccc4)nccc32)cc1)Nc1cccc(C(F)(F)F)c1 | 71.9% | 65.5% | 79.2% | 78% | 62.2% | 68.6% | 80.7% | 13.8% | 35.9% | 18.8% | 19.4% | 48.5% | 81.8% | 26% | 92.2% | 54.1% | 15.2% | 65.7% | –
O=C1COc2ccccc2C(=O)N1CCCCNc1ccccc1 | 104% | 106% | 58.4% | 12.2% | 110% | 107% | 97.8% | 1.06% (active) | 34.1% | 84.8% | 28.3% | 93.9% | 107% | 112% | 84.8% | 99.9% | 105% | 94.6% | 108%
C[C@]12O[C@H]1[C@H](O)c1c(cc(O)c3c1C(=O)c1cccc(O)c1-3)C2=O | 99.3% | 97.8% | 88.8% | 91.1% | 99.3% | 99.9% | 86.4% | 92% | 86.6% | 93.6% | 93.6% | 98.1% | 106% | 92.4% | 97.9% | 102% | 106% | 107% | 93.9%
COc1ccc(-c2nn(-c3ccc(NC(=O)Nc4cc(C(F)(F)F)cc(C(F)(F)F)c4)cc3)cc2-c2ccncc2)cc1Cl | -38.3% (active) | 21.7% | 17.2% | 13.3% | 18.5% | 5.4% (active) | 0.688% (active) | 9.25% (active) | 6.78% (active) | 1.23% (active) | -29.3% (active) | 12.9% | 17.7% | 47% | 22.9% | – | 3.27% (active) | 14% | –
O=S1(=O)N(CCNc2nccc(-c3c(-c4cccc(O)c4)nc4sccn34)n2)CCN1Cc1ccccc1 | 19.2% | 90.9% | 64.1% | 43.8% | 41.1% | 39.4% | -20.9% (active) | – | 63.1% | 55.4% | 47.4% | 48.3% | 113% | 110% | 52.9% | 51.9% | 64.9% | 74% | –
CO[C@H]1/C=C/C=C/C=C/C[C@H](OC(=O)[C@@H](C)NC(=O)C2CCCCC2)[C@H](C)[C@@H](O)/C(C)=C\CCC2=CC(=O)C=C(NC(=O)C1)C2=O | -42.7% (active) | -17% (active) | -10% (active) | 5.46% (active) | -34.8% (active) | 16.3% | -2.6% (active) | -0.0954% (active) | -10.4% (active) | – | -26.5% (active) | -16.2% (active) | 3.19% (active) | -13.9% (active) | -21.3% (active) | 3.97% (active) | -19.9% (active) | 32% | -16.2% (active)
COc1ccccc1P(c1ccccc1OC)c1ccccc1OC | 99.1% | 91% | 113% | 86.1% | 98.3% | 86.2% | 79.4% | 130% | 105% | 107% | 113% | 66% | – | 100% | 91.2% | – | 108% | 172% | 133%
O=C(NCCNc1nccc(-c2c(-c3cccc(O)c3)nc3sccn23)n1)c1cccc(C(F)(F)F)c1 | 62.1% | 91.6% | 83.2% | 73.4% | 66.1% | 75.6% | 84.5% | 37.5% | 61.5% | 97% | 44.2% | – | 113% | 117% | 84.2% | 62.1% | 89.8% | 98.3% | –
c1ccc(CNCCN(CCNCc2ccccn2)Cc2ccc3ccccc3c2)nc1 | 9.46% (active) | 15.4% | 7.67% (active) | -79.8% (active) | -27.9% (active) | -81.8% (active) | -17.5% (active) | 6.8% (active) | -24.3% (active) | 2.45% (active) | 10.6% | 11.1% | 0.822% (active) | 0.169% (active) | -26% (active) | – | 1.32% (active) | -13% (active) | 41.3%
Nc1nccc2c1ccn2-c1cccc(NC(=O)c2ccc(N3CCOCC3)c(C(F)(F)F)c2)c1 | -6.68% (active) | 44.4% | 25.6% | 7.5% (active) | 13.3% | -0.708% (active) | -12.9% (active) | 7.34% (active) | 9.73% (active) | -13.4% (active) | -40.9% (active) | 0.868% (active) | 32.6% | 78.5% | 16.6% | 28.1% | -27.2% (active) | -2.74% (active) | –
COc1ccc(-c2nn(-c3ccc(NC(=O)c4ccc(Cl)c(C(F)(F)F)c4)cc3)cc2-c2ccncc2)cc1Cl | 4.6% (active) | 34.8% | 44.3% | -26.8% (active) | 27.3% | -33.6% (active) | -5.21% (active) | 23.4% | 1.35% (active) | 7.78% (active) | -38.2% (active) | 46.5% | 46.5% | 93.9% | 58.1% | 44.8% | 24% | 35.7% | –
CCn1c(SC)nnc1-c1cc2c([nH]c3ccccc32)c(-c2cccc(O)c2)n1 | 15.6% | 21.6% | 39.5% | 24.1% | 30.5% | 25.3% | -2.24% (active) | 18.4% | – | – | 30.1% | 25.4% | 48.8% | 12.5% | 27.5% | 35% | -7.34% (active) | 8.9% (active) | 12.3%
